Compounds without any hit were thinned out: in the full panel of roughly 79,000, 15% have a hit. Values without a mark were called inactive. The source made the active and inactive calls. Cut-off read from the data, not from the text of the source: active = growth inhibition above about 70%; inactive = the rest.
Test: NCI Yeast Anticancer Drug Screen. Data for the sgs1 strain (AID 173);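 note: 0% = growth of vehicle-only control cultures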
Conditions: S. cerevisiae sgs1 mutant, stronger effect = higher value
Experimental: Growth inhibition of yeast strains with defined genetic alterations is measured as a screen for potential anti-cancer activity. Selected strains with alterations in DNA damage repair or cell cycle control were exposed to compounds and growth inhibition was measured relative to vehicle treated controls. The strain used in this assay is sgs1

Structure (SMILES)	growth inhibition (at 1.2 µM)	growth inhibition (at 3.7 µM)	growth inhibition (at 11.0 µM)	growth inhibition (at 33.0 µM)	growth inhibition (at 100.0 µM)
CC1CCC2(NC1)OC1CC3C4CCC5CC(OC6OC(CO)C(OC7OC(CO)C(O)C(OC8OCC(O)C(O)C8O)C7OC7OC(CO)C(O)C(O)C7O)C(O)C6O)CCC5(C)C4CCC3(C)C1C2C (stereo not given)	2%	0%	2%	-4%	61%
OC1CCCC2CCC[N-]C12.OC1CCCC2CCC[N-]C12.[O]=[V][OH] (stereo not given)	17%	69%	83% (active)	89% (active)	94% (active)
COC(=O)C1C2c3ccccc3C(c3ccccc32)C1C(=O)OC (stereo not given)	-6%	-17%	-11%	-4%	2%
c1c(N2CCOCC2)ssc1=[N+]1CCOCC1	0%	1%	3%	2%	-3%
CCOC(=O)C1C2c3ccccc3C(c3ccccc32)C1C(=O)OCC (stereo not given)	-9%	-19%	12%	19%	97% (active)
CC1CN1C1=C(Cl)C(=O)C(N2CC2C)=C(Cl)C1=O (stereo not given)	22%	37%	78% (active)	97% (active)	97% (active)
CCNC(=O)OCC1C2=C(C(=O)C(C)=C(N)C2=O)N2CC3C(N3C)C12OC (stereo not given)	4%	16%	29%	59%	81% (active)
CN(C)CCC(C(=O)C(Br)Br)(c1ccccc1)c1ccccc1	-1%	17%	94% (active)	99% (active)	99% (active)

From PubChem BioAssay (NCI)
